Several values for one entry are separate records, joined by “and”; a condition that tells them apart may be missing. Equal entries are not always repeated. Hit rate of the full screen: of about 340,000 compounds, about 6,900 (2%) were called active. Many of the other results were omitted from the sample, so actives are more common in it than they were. A number with no mark means an inactive call. Cut-off read from the data, not from the text of the source: active = inhibition above about 30%; inactive = below that, where a call was filed.
Target: D(2) dopamine receptor (Homo sapiens) (UniProt P14416)
Experiment: HTS Assay for Allosteric Antagonists of the Human D2 Dopamine Receptor: Primary Screen for Antagonists; note: 0% is about no effect
Conditions: HEK293 TREx D2 cells, calcium flux, dopamine EC80; at 10 µM; active compounds read high
How it was run: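 Antagonism is scored as inhibition of an EC80 dopamine-evoked calcium signal in a force-coupled, tetracycline-inducible HEK293 T-REx D2 line, with compound present 180 s before agonist.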

Sequence of D(2) dopamine receptor (Homo sapiens) (P14416 whole entry, looked up): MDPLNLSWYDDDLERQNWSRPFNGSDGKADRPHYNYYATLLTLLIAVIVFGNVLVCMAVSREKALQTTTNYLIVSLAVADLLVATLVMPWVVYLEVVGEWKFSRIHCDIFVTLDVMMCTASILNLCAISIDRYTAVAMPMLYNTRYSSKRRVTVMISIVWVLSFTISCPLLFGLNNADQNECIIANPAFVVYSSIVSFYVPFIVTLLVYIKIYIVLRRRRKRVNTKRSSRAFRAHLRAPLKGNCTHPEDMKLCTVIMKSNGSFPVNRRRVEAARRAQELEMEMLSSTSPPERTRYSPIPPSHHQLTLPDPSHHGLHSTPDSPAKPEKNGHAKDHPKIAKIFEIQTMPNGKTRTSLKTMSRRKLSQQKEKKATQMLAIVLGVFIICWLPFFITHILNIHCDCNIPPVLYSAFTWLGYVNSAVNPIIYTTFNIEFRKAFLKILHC

SMILES | inhibition
Cc1nnc(NC(=O)CSc2nc(C3CCCCC3)nc3ccccc23)s1 | 35.4% (active)
COc1ccccc1OCCNCC(O)COc1cccc2[nH]c3ccccc3c12 (stereo unspecified) | 59.1% (active) and 51.5% (active)
CC1CCCCN1C(=O)CCS(=O)(=O)Cc1ccccc1 (stereo unspecified) | 3.72%
CC1CCCC(NC(=O)c2cc(S(=O)(=O)N3CCCCC3)ccc2Cl)C1C (stereo unspecified) | -4.83%
COC(c1ccccc1)c1nnc(CCC(=O)N2CCN(CCOc3ccccc3)CC2)o1 (stereo unspecified) | -8.4%
O=C1/C(=C/c2ccc(F)cc2)SC(=S)N1CCCC(=O)N1CCCCC1CCO (stereo unspecified) | 31.6% (active)
Cc1ccc(S(=O)(=O)N2CCCCC2)cc1C(=O)N1CCN(CCO)CC1 | -6.17%
CC(C)C(NC(=O)c1c(F)cccc1F)C(=O)NCc1ccncc1 (stereo unspecified) | -6.22%
Cc1ccc(-c2nn(-c3ccccc3)cc2/C=N/NC(=O)c2ccc3c(c2)OCO3)cc1 | 31.8% (active)
COc1cc(-c2nnn(CC(=O)NCc3ccccc3)n2)cc(OC)c1OC | -2.02%
Cc1ccc([C@@H]2CC=C(C(=O)O)[C@H](c3cccc(Cl)c3)N2S(=O)(=O)c2ccc(C)cc2)cc1 | 10.4%
COc1cc(C(c2c(NC(=O)c3ccco3)sc(C)c2C)N2CCOCC2)cc(OC)c1OC (stereo unspecified) | -0.625%
CC[C@H](C)C(=O)N[C@H]1CCCN1C(=O)/C=C/c1ccccc1 | 3.07%
Cc1oc(-c2ccccc2F)nc1CS(=O)(=O)CC(=O)NCCCN(C)C1CCCCC1 | 45.2% (active)
O=C(CNC(=O)C1COc2ccccc2O1)N/N=C/c1cc(Br)c(O)c(Br)c1 (stereo unspecified) | 7.94%
CCOc1ccc(NC(=O)CN(C)C(=O)CCSc2ccc(F)cc2)cc1OCC | -8.24%
C=CCN1C(=O)C(O)(CC(=O)c2ccccn2)c2ccccc21 (stereo unspecified) | 3.67%
Cc1ccc(OCCC(=O)OCC(=O)N2c3ccccc3NC(=O)C2(C)C)cc1 | 21.8%
O=C(NNC(=S)NC1CCCCC1)c1ccccc1Cl | -5.96%
CC(C)(c1ccccc1)c1ccc(OCCN2CCCC2)cc1 | 0.0464%
COc1ccc(CNC(=O)CN2C(=O)NC3(CCCc4sccc43)C2=O)cc1 (stereo unspecified) | 2.45%
COc1ccc(OCC(=O)NNC(=O)c2cccc(C)c2)cc1 | 1.66%
CCOC(=O)N1CCC(Nc2c(NCCN3CCN(c4cccc(Cl)c4)CC3)c(=O)c2=O)CC1 | -2.93%

SMILES | inhibition
CCCCCOC(=O)NCCOC(=O)Nc1ccc(C(=O)OCC)cc1 | 33% (active)
CCN(CC(=O)NCc1ccc(Cl)cc1)C(=O)c1c(C)noc1C | 30.3% (active)
Cc1noc(C)c1COc1ccccc1C(=O)N(C)CC(=O)Nc1cccc(F)c1 | 6.3%
CC1CN(C2CCN(C(=O)COc3ccccc3)CC2)CC(C)O1 (stereo unspecified) | -12.1%
Cc1ccc2nc(Nc3ccccc3)cc(C)c2c1 | -16.8%
O=C1COc2ccc(C(=O)CSc3ccc(Br)cc3)cc2N1 | 11.8%
COc1ccc(C(=O)NCCc2ccc(S(N)(=O)=O)cc2)cc1OC | 14%
CCCn1cc(SCC(N)=O)c2ccccc21 | 31.1% (active)
CN(Cc1cccs1)C(=O)CN1C(=O)c2ccccc2S1(=O)=O | -30.6%
CCN1CCN(CCCCOc2ccccc2F)CC1 | 3.79%
O=C(CSc1ncnc2sccc12)N1CCN(C(=O)c2cccs2)CC1 | 30%
Cc1ccc(-c2csc(NC(=O)C3=COCCO3)n2)cc1C | 1.39%
O=C(Nc1cccc(-c2nnc(-c3ccccc3)o2)c1)C1CCCO1 (stereo unspecified) | 63% (active)
COc1ccc(S(=O)(=O)N2CCN(CC(=O)N3c4ccccc4CC3C)CC2)cc1OC (stereo unspecified) | -15.7%
COc1cc(OC)cc(C(=O)NNC(=O)CCOc2ccccc2OC)c1 | 23.6%
c1ccc(-c2cnc(CN3CCN(c4ccccc4)CC3)o2)cc1 | 77.7% (active)
Cc1ccc(NC(=S)N(CCN2CCCCC2)Cc2ccco2)cc1C | 50.8% (active)
Cc1c(C(=O)NNC(=O)c2ccncc2)oc2ccccc12 | 13.9%
CN(C)CCOCCOc1ccc(Cl)c2ccccc12 | -4.55%
O=C(Nc1ccc(-n2cccn2)cc1)C1CCN(Cc2ccsc2)CC1 | 0.479%
O=S(=O)(Nc1cc(Cl)ccc1N1CCOCC1)c1ccccc1Cl | -22.2%
COc1ccc(C(=O)OC(C)C(=O)NC2CCCC2)cc1S(=O)(=O)N1CCOCC1 (stereo unspecified) | -6.41%
COCC(=O)Nc1c(C(=O)N2CCCC2)oc2ccccc12 | -20%

— PubChem BioAssay AID485344 (National Center for Advancing Translational Sciences (NCATS), 2010)
